Only some compounds are listed: those with a hit (about 11% of all), similar ones and a draw of the others.
HP1b chromo inh: inhibitors of HP1-beta chromodomain binding to methylated histone tails; AlphaScreen HP1-beta / biotin-H3K9me3 peptide binding; AID 540317; P83916; Potency, µM (highest dose often 114 µM), most hits filed as inhibitors; hit rate 0.56% among 390,000; note: nearly all actives have a fitted effect of over 70% in size
Target sequence (P83916 whole entry, looked up): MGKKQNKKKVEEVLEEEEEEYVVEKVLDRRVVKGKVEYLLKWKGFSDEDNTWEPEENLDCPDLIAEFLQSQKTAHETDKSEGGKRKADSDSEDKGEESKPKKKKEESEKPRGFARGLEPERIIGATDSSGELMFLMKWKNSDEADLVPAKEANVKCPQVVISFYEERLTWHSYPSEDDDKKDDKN
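Compound inhibition of the preformed complex between 50 nM HP1-beta and 50 nM biotinylated H3K9me3 peptide was read by AlphaScreen. Buffer was PBS pH 7.4 with 0.01% Tween-20. Incubations ran 30 min at room temperature, with 10 ug/mL donor/acceptor beads.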
BAZ2B inh: blocks human BAZ2B; Q9UIF8; AlphaScreen BAZ2B-H3K14Ac peptide displacement; Potency, µM (titrated, usually from 114 µM), usual class: inhibitors; hit rate 4.4% among 360,000; note: nearly all actives have a fitted effect of over 60% in size
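AlphaScreen displacement of biotin-H3(5-23)K14Ac peptide (50 nM final) from BAZ2B (50 nM final) in PBS pH 7.4, 0.01% Tween-20; complex preformed 30 min RT, then compounds (top 110 uM) 30 min RT, beads 20 min dark.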
L3MBTL1 block: L3MBTL1 (human) inhibition | Q9Y468 | AlphaScreen L3MBTL1–H3K9me1 peptide binding | Potency, µM (doses to about 57.1 µM), actives largely listed as inhibitors | hit rate 0.66% among 230,000; note: nearly all actives have a fitted effect of over 60% in size
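L3MBTL1 (50 nM) pre-complexed 30 min with biotinylated H3(1-15)K9me1 peptide (75 nM), then compounds added for 30 min at room temperature; AlphaScreen streptavidin donor/nickel chelate acceptor beads (10 ug/mL final) read after 30 min dark incubation.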
G9a inh: blocks human histone lysine methyltransferase G9a; G9a H3K9 monomethylation, AlphaScreen, 2 h; Potency, µM (top dose mostly 102 µM), most hits filed as inhibitors; hit rate 8.8% among 350,000; Q96KQ7; note: nearly all actives have a fitted effect of over 75% in size
Target sequence (Q96KQ7 913-1193 limits assumed): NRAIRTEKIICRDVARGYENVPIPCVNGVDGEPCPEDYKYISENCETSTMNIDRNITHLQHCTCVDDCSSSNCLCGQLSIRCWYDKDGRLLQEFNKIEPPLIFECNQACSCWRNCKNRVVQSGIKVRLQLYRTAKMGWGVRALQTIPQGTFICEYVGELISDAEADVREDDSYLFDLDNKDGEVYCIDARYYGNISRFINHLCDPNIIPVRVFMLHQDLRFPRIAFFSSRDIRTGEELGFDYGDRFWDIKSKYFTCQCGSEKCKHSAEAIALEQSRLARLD
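AlphaScreen read-out: biotin-H3K9 peptide (500 nM) methylation by 20 nM enzyme with 20 uM SAM, 2 h at room temperature after 15 min compound preincubation; anti-monomethyl H3K9 antibody plus donor/acceptor beads, 10 min dark.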
JMJD2A Tudor inh: inhibitors of human JMJD2A Tudor domain; AlphaScreen JMJD2A-Tudor / H3K4me3 peptide binding; O75164; AID 504339; Potency, µM (highest dose often 114 µM), most hits filed as inhibitors; hit rate 4.4% among 390,000; note: nearly all actives have a fitted effect of over 50% in size
PI5P4K alpha inh: blocks human PI5P4K alpha kinase activity; P48426; PI5P4Kalpha enzyme, ADP-Glo luminescence, 60 min; hits give low values; max response, %; hit rate 1.2% among 330,000; active = max response of -50% or lower; inconclusive = between -30% and -50%; inactive = -30% or higher; note: value at the top dose of about 77 µM
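Quantitative HTS of the MLSMR library against PI5P4Kalpha with substrate. ATP added last at 5 microM final; room temperature, 60 minutes. Remaining ATP depleted, ADP converted and read as luminescence.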
Hits are given with their value; 0 = inactive; ? = inconclusive; - = not tested or not shown; ! = not confirmed by another sample; [ ] = dose if it differs, or a comment. Unless noted, calls come from the whole dose curve; as a rule, active = well fitted inhibition curve with a large enough effect; inconclusive = small, poorly fitted or top-dose-only effect; inactive = no such curve, though single readings can be large or run the other way.

SMILES	HP1b chromo inh	BAZ2B inh	L3MBTL1 block	G9a inh	JMJD2A Tudor inh	PI5P4K alpha inh
COc1ccc(C(=O)Oc2c(Sc3ccc(C)cc3)c(C)nn2C(C)(C)C)c(OC)c1	0	0	-	0	0	-
O=C1c2ccccc2C(=O)c2c(NCc3cccnc3)cccc21	?	0	0	?	?	0
Cc1cc(SCC(=O)N2CCCC2=O)nc2c(C)cccc12	0	0	0	0	0	0
Cc1c(C)n(CCc2ccccc2)c2ncnc(NCCCN(C)C)c12	?	45µM	-	0[2.33 µM]	?	0
Cc1cc(C)cc(NC(=O)Cn2nnc(-c3nc(-c4ccncc4)no3)c2N)c1	0	?	-	0	56µM	-
O=C(Cc1ccccc1)Nc1ccc(N2CCCC2)cc1	0	?	-	8.91µM	?	0
CNC(=O)CN1C(=O)c2cccc3cccc1c23	0	0	-	0[12.7 µM]	0	0
Cc1ccc(C23CCC(=O)N2C(C(=O)O)CS3)c(C)c1 (centres undefined)	0	0	-	0	0	0
C[C@@H]1O[C@@H](OC[C@@H]2O[C@H](Oc3c(-c4ccc(O)cc4)oc4cc(O)cc(O)c4c3=O)[C@@H](O)[C@H](O)[C@H]2O)[C@H](O)[C@H](O)[C@H]1O	0	-	0	-	0	0
CCOCCCNC(=S)NCCCNc1nc2c(C)c(C)ccc2cc1C#N	0	0	0	56.2µM	0	0
CN(/N=C/c1cc(Br)cc(Br)c1O)c1ccccc1	0	0	-	?	0	0
COc1ccc(-c2noc(-c3ccc(N4CCN(c5ccc(OC)cc5)CC4)c([N+](=O)[O-])c3)n2)cc1	0	0	-	0	0	-
O=C(Nc1nc2ccc(F)cc2s1)c1nc(S(=O)(=O)Cc2ccccc2F)ncc1Cl	0	0	-	0	0	-
COc1cc(/C=N/NS(=O)(=O)c2ccc3ccccc3c2)ccc1OCc1ccc(C(=O)O)cc1	0	0	0	50.1µM	0	0
CN(Cc1cccs1)C(=O)CN1CCN(S(=O)(=O)c2ccc3c(c2)OCCCO3)CC1	0	0	0	45µM	0	0
Fc1ccc(CSc2nnc(-c3cccnc3)n2Cc2ccco2)cc1	0	0	0	50µM	0	0
COc1ccc(C(=O)NCC(c2cccs2)S(=O)(=O)c2cccs2)cc1 (centres undefined)	0	0	-	0	0	-
Cc1ccc(-c2cc(-c3ccc(F)cc3)c(C#N)c(N)n2)o1	0	0	0	8.9µM	40µM	-67
N[C@](CC1c2ccccc2Oc2ccccc21)(C(=O)O)[C@H]1C[C@@H]1C(=O)O	-	-	-	0	-	-
COCCN(C(=O)CSc1nnc(-c2ccccc2C)n1C)c1c(N)n(Cc2ccccc2)c(=O)[nH]c1=O	0	0	-	8.91µM	0	0
CN1c2ccsc2C(O)=C(C(=S)Nc2ccc(F)c(Cl)c2)S1(=O)=O	0	?	-	18µM	0	0
C=CCNC(=O)/C(C#N)=C/c1c(N2CCN(c3ccccc3)CC2)nc2c(C)cccn2c1=O	0	0	-	0[2.33 µM]	0	0
Cc1cccn2cc(-c3cccc(NC(=O)C(C)C)c3)nc12	0	0	-	0	0	-
Cc1nnc(SCC(=O)Nc2ccc3[nH]c(=O)[nH]c3c2)s1	0	0	0	?	0	0
CCOc1ccc(NC(=O)Cn2nnc(-c3ccccc3NC(=O)c3cccs3)n2)cc1	0	0	-	0	56µM	0
SMILES	HP1b chromo inh	BAZ2B inh	L3MBTL1 block	G9a inh	JMJD2A Tudor inh	PI5P4K alpha inh
COc1ccc(-c2nc3cnc(Nc4cccc(OC)c4)nc3n(C[C@H]3CCCO3)c2=O)cc1	-	-	-	0[0.501 µM]	-	-
COc1cc(/C=C/C(=O)O)ccc1OCc1ccccc1C#N	0	0	0	0	0	0
Cc1ccc(-n2c3c(cc(C(=O)Nc4ccccc4C(N)=O)c2=O)C(=O)CC(C)(C)C3)cc1	0	0	-	0	0	-
COc1ccc(CN2CCN(C(=O)CN3C(=O)C4C5C=CC(C5)C4C3=O)CC2)c(OC)c1OC (centres undefined)	0	0	0	0	0	0
COc1cc(O)c(C(CCN2CCCCC2)c2ccc(N(C)C)cc2)c(OC)c1 (centres undefined)	?	?	-	?	39.8µM	0
Cc1cc(=O)[nH]c(N/N=C/c2ccc(N(C)C)cc2)n1	0	0	0	0	25.1µM	0
Cc1ccc(-c2cc(-c3ccc(C)o3)nc(N)c2C#N)cc1	?	71µM	0	2µM	32µM	-90
Cn1nc(C(=O)O)c(=O)n(C)c1=O	0	-	-	-	89µM	0
C=CCOc1ccc(C2/C(=C(\O)c3ccc4c(c3)CC(C)O4)C(=O)C(=O)N2CCN2CCOCC2)cc1OCC (centres undefined)	0	79µM	-	20µM	35µM	0
O=c1c2c(-c3ccc(Cl)cc3)csc2ncn1/N=C/c1cccc([N+](=O)[O-])c1O	0	50µM	-	40µM	40µM	-71
O=C(CSc1nc(-c2cccc(Cl)c2)nc2cc(=O)[nH]n12)Nc1ccccc1	0	56µM	-	0	?	-
O=C(CSCc1ccccc1Cl)Nc1ccc2c(c1)OCCO2	0	?	0	0[0.501 µM]	0	0
CC(=O)/C(=N\Nc1ccc(Cl)cc1Cl)Sc1nnc(-c2ccccc2)n1-c1ccccc1	0	0	?	?	0	0
CCc1nnc2n1N=C(c1cccc([N+](=O)[O-])c1)CS2	0	0	0	0	0	0
CC1CN(CCOCCSc2ccccc2)CC(C)O1 (centres undefined)	0	0	0	0[12.7 µM]	0	0
Oc1ccccc1/C=N/Nc1nn[nH]n1	0	44.7µM	0	39.8µM	56.2µM	0
NNc1nnc(-c2ccccc2)c(-c2ccccc2)n1	0	79.4µM	-	?	?	-
CCOC(=O)C1=C(C)N=c2sc(=Cc3ccc(OCC(=O)O)cc3)c(=O)n2C1c1ccc(SC)cc1 (centres undefined)	-	-	-	-	-	0
Cn1c(CC(=O)Nc2ccccc2)n[nH]c1=S	0	0	0	0	5.01µM	0
COc1cc(CN2CCC(C(=O)NCCC(C)C)CC2)ccc1OCc1ccccc1	?	0	0	50µM	28µM	0
Cc1sc2ncn(CC(=O)N3CCN(c4ccc(Cl)cc4)CC3)c(=O)c2c1S(=O)(=O)N1CCN(c2ncccn2)CC1	0	0	-	0	0	-
CCOc1ccc2nc(NC(=O)c3cc(=O)c4cc(C)cc(C)c4o3)sc2c1	0	0	-	0	0	-
Cc1nc2c(C(=O)NCc3ccccc3)c[nH]n2c(=O)c1Cl	0	0	0	79µM	0	-
CN1C(=O)NC(c2ccccc2[N+](=O)[O-])C2=C1CC(C)(C)CC2=O (centres undefined)	0	0	-	50µM	0	0
